Values of other authors as cited in PubChem BioAssay AID977611.
About 3,900 (100%) of roughly 3,900 compounds were called active. Cut-off not given; nearly all actives show Kd up to about 4200 µM. The set was probably picked from earlier hits. The list shows a part of the results. Numbered stars: 1 amine (or outer) side, 2 acyl side, 3 side chain; on linkers, the order of the positions; unused ones are H or OH. Bridge positions count the residues as written; N and C are the ends. Where a SMILES comes first, the peptide text is derived from it. Non-standard residues stand in square brackets, D forms with d. Square brackets hold non-standard residues; d marks the D form. Residues, ends and D or L forms follow the SMILES beside them. Peptide text beside a SMILES is read from it. [ ]: non-standard residue; d: D form. Thr(P(OH)3+) = C[C@@H](O[P+](O)(O)O)[C@H](N)C(=O)O; Orn(CH(NH2)2) = NC(N)NCCC[C@H](N)C(=O)O; Cha = N[C@@H](CC1CCCCC1)C(=O)O; Orn = NCCC[C@H](N)C(=O)O; X1 = O=C(C[*:1])[*:2]

Assay: PubChem AID 977611
Conditions: PDB protein-ligand complexes, literature Kd

Which Kd (protein: H-2 class I histocompatibility antigen (Y159F mutation), PDB entry 4iho) does the source give for `CC(C)C[C@H](NC(=O)[C@H](Cc1c[nH]c2ccccc12)NC(=O)[C@H](CC(=O)O)NC(=O)[C@H](CCC(N)=O)NC(=O)[C@H](CC(N)=O)NC(=O)[C@H](CCCNC(N)N)NC(=O)[C@@H]1CCCN1C(=O)CNC(=O)[C@@H](N)CCC(=O)O)C(=O)O` (H-EGP[Orn(CH(NH2)2)]NQDWL-OH) here?
The Kd was 8000 nM (active).

Which Kd (protein: Breast cancer type 1 susceptibility protein, PDB entry 1t2v) does the source give for `CC[C@H](C)[C@H](NC(=O)[C@H](CC(=O)O)NC(=O)[C@H](Cc1ccc(O)cc1)NC(=O)[C@H](C)NC(=O)[C@H](C)NC(=O)CN)C(=O)N[C@@H](CO[P+](O)(O)O)C(=O)N[C@@H](CCC(N)=O)C(=O)N[C@H](C(=O)N[C@@H](Cc1ccccc1)C(=O)N1CCC[C@H]1C(=O)N[C@@H](Cc1ccccc1)C(=O)N[C@@H](C)C(=O)N[C@@H](C)C(=O)O)C(C)C` here?
The Kd was 400 nM (active).

With H-SVPIQCTDKTDKQEALFK-OH as the compound, how does the Kd (protein: human tumor necrosis factor receptor(TRAF3), PDB entry 1l0a) read?
The Kd was 23900 nM (active).

With H-SAVLQKKITDYFHPKK-OH as the compound, how does the Kd (protein: human proliferating cell nuclear antigen(PCNA), PDB entry 1vyj) read?
The Kd was 100 nM (active).

Which Kd (protein: FHA1 Domain of Rad53, PDB entry 1k3n) does the source give for `CSCC[C@H](NC(=O)[C@H](CCCCN)NC(=O)[C@@H](N)CCCCN)C(=O)N[C@H](C(=O)N[C@@H](Cc1ccccc1)C(=O)N[C@@H](CCC(N)=O)C(=O)N[C@H](C(=O)N1CCC[C@H]1C(=O)N[C@H](C(=O)N[C@@H](CC(=O)O)C(=O)N1CCC[C@H]1C(=O)N[C@@H](CC(C)C)C(=O)N[C@@H](CCC(=O)O)C(=O)O)[C@@H](C)O)[C@@H](C)O[P+](O)(O)O)[C@@H](C)O` (H-KKMTFQ[Thr(P(OH)3+)]PTDPLE-OH) here?
Its Kd is 10200 nM (active).

Which Kd (protein: Acetylcholine-binding protein AChBP, PDB entry 4qaa) does the source give for `CCCCCCCCNc1cc(-c2ccc(OC)cc2)nc(N)n1` here?
The Kd was 360 nM (active).

Which Kd (protein: GLUCOSYL-3-PHOSPHOGLYCERATE SYNTHASE (GpgS), PDB entry 4de7) does the source give for `C[C@H]1O[C@@H](n2ccc(=O)[nH]c2=O)[C@H](O)[C@@H]1O` here?
Its Kd is 16000 nM (active).

Which Kd (protein: Orotidine 5'-phosphate decarboxylase, PDB entry 3w07) does the source give for `O=c1ccn([C@@H]2O[C@H](CO[P+](O)(O)O)[C@@H](O)[C@H]2O)c(=O)[nH]1` here?
Its Kd is 420000 nM (active).

With `O=c1ccn([C@H]2C[C@H](O)[C@@H](CO[P+](O)(O)N[P+](O)(O)O[P+](O)(O)O)O2)c(=O)[nH]1` as the compound, how does the Kd (protein: DUTPase, PDB entry 4gv8) read?
The Kd was 320 nM (active).

With `O=c1ccn([C@@H]2O[C@H](CO[P+](O)(O)N[P+](O)(O)O[P+](O)(O)O)[C@@H](O)[C@H]2O)c(=O)[nH]1` as the compound, how does the Kd (protein: Poly(A) RNA polymerase protein cid1, PDB entry 4nkt) read?
The Kd was 1080 nM (active).

Which Kd (protein: Ribonucleoside-diphosphate reductase large chain 1, PDB entry 3rsr) does the source give for `O=[N+]([O-])c1ccc2c(ccn2[C@H]2C[C@H](O)[C@@H](CO[P+](O)(O)O[P+](O)(O)O[P+](O)(O)O)O2)c1` here?
Its Kd is 44000 nM (active).

Which Kd (protein: DNA excision repair protein ERCC-1, PDB entry 2jnw) does the source give for H-KIIDTGGGFIL-OH here?
The Kd was 780 nM (active).

With `CC[C@H](C)[C@H](NC(=O)[C@H](Cc1ccc(O)cc1)NC(=O)[C@H](Cc1c[nH]c2ccccc12)NC(=O)[C@H](CC(C)C)NC(=O)[C@H](Cc1c[nH]c2ccccc12)NC(=O)[C@H](CC(N)=O)NC(=O)[C@@H](NC(=O)[C@@H](NC(=O)[C@H](CC(=O)O)NC(=O)[C@H](Cc1ccccc1)NC(=O)[C@H](Cc1c[nH]c2ccccc12)NC(=O)[C@@H](N)CC(N)=O)[C@@H](C)CC)[C@@H](C)O)C(=O)N[C@@H](CCCCN)C(=O)N[C@@H](CCCCN)C(=O)N[C@@H](CCCCN)C(=O)N[C@@H](CCCCN)C(=O)O` as the compound, how does the Kd (protein: human fab 4e10, PDB entry 2fx7) read?
The Kd was 20 nM (active).

With H-TKIDWNKIA-OH as the compound, how does the Kd (protein: Protein S100-B, PDB entry 3iqq) read?
The Kd was 2900 nM (active).

Which Kd (protein: Programmed cell death 6-interacting protein, PDB entry 3c3r) does the source give for H-EDDDIKQLAAWAT-OH here?
The Kd was 41000 nM (active).

With `CC(C)C[C@H](NC(=O)[C@H](Cc1ccc(O)cc1)NC(=O)[C@@H](CCCCN)NC(=O)[C@@H](CO)NC(=O)[C@H](Cc1ccccc1)NC(=O)[C@H](CC1CCCCC1)NC(=O)[C@H](CC(=O)O)NC(=O)[C@H](CO)NC(=O)[C@@H](N)CCCCN)C(=O)N[C@@H](Cc1c[nH]c2ccccc12)C(=O)N[C@@H](CO)C(=O)N[C@@H](CO)C(=O)N[C@@H](CCCCN)C(=O)O` (H-KSD[Cha]F[dS][dK]YLWSSK-OH) as the compound, how does the Kd (protein: human Urokinase plasminogen activator surface receptor(uPAR/CD87), PDB entry 1ywh) read?
The Kd was 16.4 nM (active).

For `CC[C@H](C)[C@H](NC(=O)[C@H](Cc1ccccc1)NC(=O)[C@H](C)N)C(=O)N[C@H](C(=O)N[C@@H](Cc1c[nH]c2ccccc12)C(=O)N[C@@H](CC(C)C)C(=O)N[C@@H](C)C(=O)N[C@@H](CCCNC(N)N)C(=O)N[C@@H](CCCNC(N)N)C(=O)N[C@@H](CC(C)C)C(=O)N[C@@H](CCCCN)C(=O)N[C@@H](CCCCN)C(=O)NCC(=O)N[C@@H](CCCCN)C(=O)N[C@@H](CCCCN)C(=O)O)[C@@H](C)CC` (H-AFIIWLA[Orn(CH(NH2)2)][Orn(CH(NH2)2)]LKKGKK-OH), which Kd (protein: Calmodulin, PDB entry 2lgf) is on record?
Its Kd is 2700 nM (active).

With `CC[C@H](C)[C@H](NC(=O)[C@H](Cc1c[nH]c2ccccc12)NC(=O)[C@H](CC(=O)O)NC(=O)[C@H](CCC(=O)O)NC(=O)[C@H](CC(C)C)NC(=O)[C@@H](N)Cc1ccc(O)cc1)C(=O)N[C@@H](CCCCN)C(=O)N[C@@H](Cc1ccc(O)cc1)C(=O)N[C@@H](CC(N)=O)C(=O)N[C@@H](CC(N)=O)C(=O)N[C@H](C=O)CCC(N)=O` (H-YLEDWIKYNNQ-aldehyde) as the compound, how does the Kd (protein: FAB F22-4, PDB entry 3ggw) read?
Its Kd is 2900 nM (active).

For H-DEEALKQLAEWVS-OH, which Kd (protein: Programmed cell death 6-interacting protein, PDB entry 3c3o) is on record?
Its Kd is 44000 nM (active).

With `CC[C@H](C)[C@H](NC(=O)[C@H](CC(=O)O)NC(=O)[C@H](Cc1ccccc1)NC(=O)[C@H](CCCNC(N)N)NC(=O)[C@H](CC(C)C)NC(=O)[C@H](CCCCN)NC(=O)[C@@H](N)CCCCN)C(=O)O` (H-KKL[Orn(CH(NH2)2)]FDI-OH) as the compound, how does the Kd (protein: Serine/threonine-protein phosphatase PP1-alpha catalytic subunit, PDB entry 3n5u) read?
Its Kd is 1200 nM (active).

For `CC[C@H](C)[C@H](NC(=O)[C@H](CCC(=O)O)NC(=O)[C@H](CC(N)=O)NC(=O)[C@H](CCC(=O)O)NC(=O)[C@@H](NC(=O)[C@H](Cc1c[nH]c2ccccc12)NC(=O)CNC(=O)[C@H](CO)NC(=O)[C@H](CCC(=O)O)NC(=O)[C@H](CCCCN)NC(=O)[C@H](CO)NC(=O)[C@H](CCCNC(N)N)NC(=O)CN)C(C)C)C(=O)N[C@@H](Cc1ccc(O)cc1)C(=O)N[C@@H](Cc1ccc(O)cc1)C(=O)O` (H-G[Orn(CH(NH2)2)]SKESGWVENEIYY-OH), which Kd (protein: Talin-1, PDB entry 2k00) is on record?
The Kd was 24000 nM (active).

For `CC(C)C[C@H](NC(=O)[C@@H](NC(=O)CNC(=O)[C@H](Cc1ccc(O)cc1)NC(=O)[C@@H](NC(=O)CNC(=O)[C@@H](NC(=O)[C@H](CCCNC(N)N)NC(=O)[C@H](CCCNC(N)N)NC(=O)[C@H](C)N)[C@@H](C)O)[C@@H](C)O)C(C)C)C(=O)N[C@@H](C)C(=O)N[C@@H](C)C(=O)N[C@@H](Cc1c[nH]c2ccccc12)C(=O)N[C@@H](C)C(=O)N[C@@H](C)C(=O)N[C@@H](C)C(=O)O` (H-A[Orn(CH(NH2)2)][Orn(CH(NH2)2)]TGTYGVLAAWAAA-OH), which Kd (protein: mouse radixin FERM domain, PDB entry 1j19) is on record?
Its Kd is 16.4 nM (active).

Which Kd (protein: human fab 4e10, PDB entry 2fx9) does the source give for `CC[C@H](C)[C@@H]1NC(=O)[C@@H](NC(=O)[C@H](Cc2ccccc2)NC(=O)[C@H](Cc2c[nH]c3ccccc23)NC(=O)[C@@H](N)CC(N)=O)CSCC(=O)NCCC[C@@H](C(=O)N[C@@H](Cc2c[nH]c3ccccc23)C(=O)N[C@@H](CC(C)C)C(=O)N[C@@H](Cc2c[nH]c3ccccc23)C(=O)N[C@@H](CCCCN)C(=O)N[C@@H](CCCCN)C(=O)N[C@@H](CCCCN)C(=O)N[C@@H](CCCCN)C(=O)O)NC(=O)[C@H]([C@@H](C)O)NC1=O` (H-NWFCIT[Orn]WLWKKKK-OH; linker 4-7 via X1) here?
Its Kd is 17 nM (active).
